Assays:
Type in all cases: functional
[1] = tested on: Plasmodium falciparum; experiment: GSK_TCMDC: Inhibition of Plasmodium falciparum 3D7 in whole red blood cells, using parasite LDH activity as an index of growth. Test compounds present at 2uM
[2] = tested on: Plasmodium falciparum; experiment: GSK_TCMDC: Inhibition of Plasmodium falciparum Dd2 in whole red blood cells, using parasite LDH activity as an index of growth. Test compounds present at 2uM
[3] = tested on: HepG2; experiment: GSK_TCMDC: Percent inhibition of human HepG2 cell line. Test compounds present at 10uM.

Compound	Inhibition [1]	Inhibition [2]	Inhibition [3]
COc1c(C2CCN(CCCCNC(=O)c3ccc(-c4ccc(Cl)cc4)cc3)CC2)ccc2c1C(C)(C)CCC2(C)C	95%	42%	94%
CCOc1ccc2c(=NN=Cc3ccc(F)cc3)cc(C)[nH]c2c1	100%	99%	22%
Cl.c1cc2[nH]c(CCCCc3nc4cc(C5=N[C@H]6CCCC[C@H]6N5)ccc4[nH]3)nc2cc1C1=N[C@H]2CCCC[C@H]2N1	90%	88%	5%
CC(C)(C)c1ccc(NC(=O)c2cccc(CN3CCCN(Cc4cccc(C#N)c4)CC3)c2)cc1.O=C(O)C(F)(F)F	97%	12%	39%
Cc1cc(-c2cccc(CNC3CCN(C)CC3)c2)ccc1S(=O)(=O)NCCN1CCCC1.O=C(O)C(F)(F)F	100%	0%	18%
Cc1ccc(CNC(=O)[C@H](CC(C)C)Nc2cc(C)nc(Nc3ccccc3)n2)cc1.O=C(O)C(F)(F)F	97%	19%	12%
COc1cc(NC2CCCC(NCc3cn(S(=O)(=O)c4ccccc4)c4ccccc34)C2)nc2ccccc12 (stereo unspecified)	100%	61%	4%
Cn1cc(C2CCN(CCCCNC(=O)c3ccc(-c4ccc(C(F)(F)F)cc4)c(CO)c3)CC2)c2ccccc21	88%	16%	67%
CNc1ccc(CNCc2ccc(-c3ccc(-c4nc5cc(C(F)(F)F)ccc5[nH]4)s3)cc2)cc1.O=C(O)C(F)(F)F	100%	97%	44%
CCCCCC(C)C(C)c1cc(O)c2c(c1)OC(C)(C)CC2=Cc1ccncc1 (stereo unspecified)	100%	78%	0%
Cc1cc(N2CCNCC2)c2cc(NC(=O)Nc3ccc(Cl)c(Cl)c3)ccc2n1.Cl	100%	86%	23%
c1ccc(Oc2ccc(Nc3ccnc4ccc(-c5ccccn5)cc34)cc2)cc1	80%	10%	4%
Cn1cncc1C(=O)Nc1ccc(-c2cccc(-c3nc4cc(F)ccc4[nH]3)c2)cc1	100%	23%	5%
CCCN(C(=O)c1ccccc1C)c1nnc(-c2ccccc2C)s1	90%	65%	16%
CCCN(CCC)C(=O)c1cc(C(=O)N[C@@H](Cc2ccccc2)[C@H](O)CNC(C)(C)c2cccc(C(F)(F)F)c2)cc(N2CCCCS2(=O)=O)c1	99%	98%	19%
O=C(Nc1ccc(-n2ccc(C(F)(F)F)n2)cc1)c1cccs1	89%	67%	6%
Cl.O=c1cc(NCCCNCc2ccc(Cl)c(Cl)c2)[nH]c2ccc(C(F)(F)F)cc12	100%	68%	10%
Cc1ccc(NC(=O)c2cccc(N3CCN(c4ccncc4)CC3)c2)cc1F.O=C(O)C(F)(F)F	100%	72%	43%
CCCCNC(=N)Nc1ccc(OCCCOc2ccc(NC(=N)NCCCC)cc2)cc1	96%	97%	15%
Cc1ccc(NC(=O)c2ccc(CN3CCCN(Cc4cccc(O)c4)CC3)cc2)cc1F.O=C(O)C(F)(F)F	97%	31%	48%
CCCOc1cc(NC(=O)Nc2ccnc3ccccc23)cc(OCCC)c1.Cl	100%	98%	6%
O=C(O)C(F)(F)F.c1ccc(CN2CCC(NCc3ccccc3-c3cccc(CNC4CCCC4)c3)CC2)cc1	100%	59%	35%
CN(C)S(=O)(=O)c1ccc(N2C(=O)C3C(C2=O)C2(c4ccccc4)C(=O)C3(c3ccccc3)C(c3ccccc3)=C2c2ccccc2)cc1 (stereo unspecified)	92%	63%	0%
O=C(NC1CC1)c1cnc(N2CCC(Oc3ccc(Cl)cc3)CC2)c(Cl)c1	86%	75%	12%
O=C(Nc1ccc(-c2ccc(-c3nc4ccccc4[nH]3)s2)cc1)Nc1ccc(F)c(F)c1F	99%	97%	57%
O=C(Nc1ccccc1Cc1ccccc1)c1ccccc1C(F)(F)F	99%	85%	0%
CCOC(=O)c1cc(C(=O)NCCCCN2CCC(c3cn(C)c4ccccc34)CC2)ccc1-c1ccc(C(F)(F)F)cc1	91%	6%	25%
